An excerpt weighted towards active compounds, which were near 11% of everything screened.
HP1b binding inh – blocks HP1-beta chromodomain binding to methylated histone tails. Potency, µM (doses to about 114 µM), inactives show at the highest dose activity change, negative = inhibition, usual class: inhibitors. AlphaScreen HP1-beta / biotin-H3K9me3 peptide binding. AID 540317. P83916. 390,000 compounds, 0.56% hits; further: nearly all actives have a fitted effect of over 70% in size
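Compound inhibition of the preformed complex between 50 nM HP1-beta and 50 nM biotinylated H3K9me3 peptide was read by AlphaScreen. Buffer was PBS pH 7.4 with 0.01% Tween-20. Incubations ran 30 min at room temperature, with 10 ug/mL donor/acceptor beads.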
BAZ2B inh – inhibitors of human BAZ2B bromodomain | Potency, µM (series often up to 114 µM), inactives show top-dose activity change, negative = inhibition, actives largely listed as inhibitors | AlphaScreen BAZ2B-H3K14Ac peptide displacement | 360,000 compounds, 4.4% hits | Q9UIF8; further: on the % scale 0 is the no-effect control and ±100 the full control effect; nearly all actives have a fitted effect of over 60% in size
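Multi-concentration screen (max 110 uM) measuring displacement of acetylated histone H3 peptide from BAZ2B by AlphaScreen, using 50 nM protein, 50 nM peptide and 10 ug/mL streptavidin donor plus Ni-chelate acceptor beads.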
JMJD2A Tudor – JMJD2A Tudor domain (human) inhibition | AlphaScreen JMJD2A-Tudor / H3K4me3 peptide binding | Potency, µM (series often up to 114 µM), without a hit: at the highest dose activity change, negative = inhibition, usual class: inhibitors | 390,000 compounds, 4.4% hits; further: on the % scale 0 is the no-effect control and ±100 the full control effect; nearly all actives have a fitted effect of over 50% in size
G9a inh – inhibitors of human histone lysine methyltransferase G9a; G9a H3K9 monomethylation, AlphaScreen, 2 h; Potency, µM (highest dose often 102 µM), inactives show top-dose activity, negative = inhibition, hits mostly inhibitors; 350,000 compounds, 8.8% hits; AID 504332; further: on the % scale 0 is the no-effect control and ±100 the full control effect; nearly all actives have a fitted effect of over 75% in size
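AlphaScreen read-out: biotin-H3K9 peptide (500 nM) methylation by 20 nM enzyme with 20 uM SAM, 2 h at room temperature after 15 min compound preincubation; anti-monomethyl H3K9 antibody plus donor/acceptor beads, 10 min dark.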
L3MBTL1 block – blocks human L3MBTL1; Q9Y468; AlphaScreen L3MBTL1–H3K9me1 peptide binding; Potency, µM (series often up to 57.1 µM), without a hit: at the highest dose activity, negative = inhibition, most hits filed as inhibitors; 230,000 compounds, 0.66% hits; AID 485360; further: on the % scale 0 is the no-effect control and ±100 the full control effect; nearly all actives have a fitted effect of over 60% in size
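L3MBTL1 50 nM + b-AHA-H3(1-15)K9me1 75 nM, 30 min RT; compound added, 30 min RT; streptavidin donor/Ni-chelate acceptor beads 10 ug/mL each final, 30 min RT dark; AlphaScreen read.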
Active calls of the source: *; ? = inconclusive; . = not tested or not shown; [ ] = dose if it differs, or a comment. The call rests on the fitted dose curve; in most records, active means well fitted inhibition curve with a large enough effect; inconclusive means small, poorly fitted or top-dose-only effect; inactive means no such curve, though single readings can be large or run the other way. Potency means the concentration at half of the fitted maximal effect.

SMILES	HP1b binding inh	BAZ2B inh	JMJD2A Tudor	G9a inh	L3MBTL1 block
CC1CCN(S(=O)(=O)c2nnc(NC(=O)c3ccc(C(C)C)cc3)s2)CC1	-17%	?	?	14µM*	.
CCOc1ccc(Nc2nc3ccccc3n3c(CC)nnc23)cc1	16%	-26%	-5%	-29%[59 µM]	.
COc1ccc(-n2c(/C=C/c3ccccc3F)nc3cc(OC)c(OC)cc3c2=O)cc1Cl	7%	2%	-16%	-3%[59 µM]	.
O=C(NCCCN1CCOCC1)C(=O)N/N=C/c1ccccc1O	65%	28µM*	28µM*	29%	?
CC1CN(c2nnc(NC(=O)c3ccccc3)s2)CC(C)O1 (configuration not stated)	25%	-11%	-20%	56µM*	-20%
O=C(O)CC(NC(=O)C12CC3CC(CC(C3)C1)C2)c1ccc2c(c1)OCO2 (configuration not stated)	37%	7%	-2%	?	.
COc1ccc(-c2coc3c(OC)c(OC)cc(O)c3c2=O)cc1	.	.	.	-25%[2.33 µM]	.
O=C(Cc1ccccc1)N(Cc1cccnc1)c1nc2c(Cl)cccc2s1	16%	?	-19%	9%[59 µM]	.
O=C(NCCc1ccc(Cl)cc1)C(=O)NCC(c1ccc2c(c1)OCO2)N1CCOCC1 (configuration not stated)	47%[57 µM]	43%	-13%	12%[59 µM]	.
COc1ccc(/C=C2\Sc3ccc(C(=O)N4CCCC4)cc3N(C)C2=O)cc1OC	25%	-31%	-12%	45µM*	.
CN(C)c1ccc(N2C(=O)CC(c3ccccc3)CC2=O)cc1	11%	-13%	0%	-2%	-5%
COc1ccc(OC)c(CCNC(=O)Cn2ncc3c([nH]c4ccccc43)c2=O)c1	22%	18%	-1%	36%[59 µM]	.
CCCCN(C)CCn1c(=S)[nH]c2ncccc2c1=O	-12%	3%	?	50µM*	.
O=C(COc1cc(F)ccc1[N+](=O)[O-])Nc1cccc(S(=O)(=O)NC2=NCCC2)c1	21%	6%	-3%	3.2µM*	4%
O=[S+]([O-])(c1c(F)cccc1F)N1CCN([S+](=O)([O-])c2cccc3nonc23)CC1	.	.	-14%	.	.
CC(C)(CO)CNC(=O)CCc1nnc(-c2ccc(-c3ccccc3)cc2)o1	25%	32%	-14%	.	36%
CCN(CC)C(=O)c1sc2nc(-c3ccccn3)[nH]c(=O)c2c1C	25%	.	28µM*	.	.
Cc1ccc(-c2nn[nH]n2)cc1	35%	-1%	-15%	-17%[59 µM]	9%
COc1cc2c(cc1OC)C(=Cc1ccc(N(C)C)cc1)C=C2	10µM*	.	10µM*	.	.
CCCN(CCO)Cc1cccc(Cl)c1	?	?	3.5µM*	?	8%
O=C(Nc1ccc(OC(F)(F)F)cc1)NC1COc2ccccc2C1 (configuration not stated)	14%[57 µM]	11%	-5%	-26%[59 µM]	.
O=C(NNC(=O)c1cccc(-n2cccc2)c1)c1ccc(F)cc1	-22%	40µM*	?	1%[12.7 µM]	22µM*
COc1cc(CN(C(=O)COc2ccccc2Cl)c2ccccn2)cc(OC)c1OC	49%	-25%	-4%	1%[59 µM]	.
CCOC(=O)C1=NNC2(CC(=O)N(c3cc(C)cc(C)c3)C2=O)C1 (configuration not stated)	10%	2%	-10%	-44%	.
COC(=O)c1sc2nc(SCC(=O)N(C)c3ccccc3)n(N)c(=O)c2c1C	24%	10%	-7%	25µM*	.
COc1cccc(-c2nnc(SCC(=O)NCc3ccc4c(c3)OCO4)n2Cc2ccco2)c1	25%	?	-11%	45µM*	.
CC(=O)c1ccc(N2CC(C)(C)C2=O)cc1	7%	-3%	-15%	0%	?
Cc1cc(OI)c(C(C)C)cc1-c1cc(C(C)C)c(OI)cc1C	.	.	.	7.9µM*	.
O=C1C=CC(=O)N1c1ccc2c(c1)Cc1cc(F)ccc1-2	4%[57 µM]	.	-3%	.	.

High-throughput results (PubChem)
